Here are results for 53 sequences from publication PMC12820563, “FoxP3 forms a head-to-head dimer in vivo and stabilizes its multimerization on adjacent microsatellites”.

The full ranking holds about 16,000 sequences; the median of “rpm ratio (pull-down/input)” is about 0.5, and the highest 2% start at about 5.5. The sample as a whole holds a higher share of the highest values than the screen did.

This test has as its target T1, MBP-FoxP3dN (Mus musculus, UniProt Q99JB6 188-423).
T1 sequence: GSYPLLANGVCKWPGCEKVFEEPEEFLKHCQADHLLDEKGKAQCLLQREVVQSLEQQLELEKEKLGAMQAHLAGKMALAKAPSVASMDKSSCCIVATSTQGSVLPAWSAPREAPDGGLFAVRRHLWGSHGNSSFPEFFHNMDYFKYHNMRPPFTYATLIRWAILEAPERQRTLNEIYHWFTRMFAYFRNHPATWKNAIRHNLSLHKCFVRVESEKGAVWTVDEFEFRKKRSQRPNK
The experiment in a line: PD-seq (MBP pull-down with sequencing); 20 mM Tris-HCl pH 7.5, 100 mM NaCl, 1.5 mM MgCl2, 0.4 uM protein, 0.1 uM dsDNA library, 30 min, room temperature, amylose pull-down; high values mean tight binding. The following applies: protein: recombinant; tags: His6-MBP; chain copies: 2; dsDNA, one strand shown. The gist of the method:
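His6-MBP-tagged mouse FoxP3 or FoxP1 fragment lacking the N-terminus, expressed in E. coli, was mixed at 0.4 µM with 0.1 µM Klenow-filled double-stranded degenerate DNA library. Incubation was 30 min at room temperature in Tris pH 7.5 buffer with NaCl and MgCl2. Complexes were caught on amylose resin and washed three times; DNA was released with proteinase K, PCR-barcoded and Illumina-sequenced. Binding is reads-per-million enrichment, pull-down over input, with replicates pooled.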
Turning to “GATGATTGTTCTCCCAGCTGATGAATTAATGAATTCGAGTAAACAAATTTTCCTAATCTTTCTGTTCAAGCGCCATCTAC”, the binding signal is 0.682 RPM ratio (pull-down/input). The value for “GATGATTGTTCTCCCAGCTGATGAATTGTTTCTGTCGAGTAAACAAATTTTCCTAATCTTTCTGTTCAAGCGCCATCTAC” was 1 RPM ratio (pull-down/input). The same measure for “GATGATTGTTCTCCCAGCTGATGAATTCTTTGCCTCGAGTAAACAAATTTTCCTAATCTTTCTGTTCAAGCGCCATCTAC”: 0.403 RPM ratio (pull-down/input); for “GATGATTGTTCTCCCAGCTGATGAATTGTCCCGCTCGAGTAAACAAATTTTCCTAATCTTTCTGTTCAAGCGCCATCTAC”: 0.272 RPM ratio (pull-down/input); for “GATGATTGTTCTCCCAGCTGATGAATTGTTTGTGTCGAGTAAACAAATTTTCCTAATCTTTCTGTTCAAGCGCCATCTAC”: 8.22 RPM ratio (pull-down/input). The same measure for “GATGATTGTTCTCCCAGCTGATGAATTGTAGCCGTCGAGTAAACAAATTTTCCTAATCTTTCTGTTCAAGCGCCATCTAC”: 0.622 RPM ratio (pull-down/input); for “GATGATTGTTCTCCCAGCTGATGAATTGGCGCATTCGAGTAAACAAATTTTCCTAATCTTTCTGTTCAAGCGCCATCTAC”: 6.97 RPM ratio (pull-down/input); for “GATGATTGTTCTCCCAGCTGATGAATTCTGCGCCTCGAGTAAACAAATTTTCCTAATCTTTCTGTTCAAGCGCCATCTAC”: 2.3 RPM ratio (pull-down/input). “GATGATTGTTCTCCCAGCTGATGAATTAACCGATTCGAGTAAACAAATTTTCCTAATCTTTCTGTTCAAGCGCCATCTAC”: the binding signal was 0.251 RPM ratio (pull-down/input). The same measure for “GATGATTGTTCTCCCAGCTGATGAATTGTTCACGTCGAGTAAACAAATTTTCCTAATCTTTCTGTTCAAGCGCCATCTAC”: 0.396 RPM ratio (pull-down/input); for “GATGATTGTTCTCCCAGCTGATGAATTTGTTATTTCGAGTAAACAAATTTTCCTAATCTTTCTGTTCAAGCGCCATCTAC”: 7.62 RPM ratio (pull-down/input). As to “GATGATTGTTCTCCCAGCTGATGAATTATGCCATTCGAGTAAACAAATTTTCCTAATCTTTCTGTTCAAGCGCCATCTAC”, the binding signal was 5.9 RPM ratio (pull-down/input).

For the sequence “GATGATTGTTCTCCCAGCTGATGAATTATGATTATCGAGTAAACAAATTTTCCTAATCTTTCTGTTCAAGCGCCATCTAC”, the binding signal was 3.53 RPM ratio (pull-down/input). The same measure for “GATGATTGTTCTCCCAGCTGATGAATTGTTGAATTCGAGTAAACAAATTTTCCTAATCTTTCTGTTCAAGCGCCATCTAC”: 1 RPM ratio (pull-down/input); for “GATGATTGTTCTCCCAGCTGATGAATTGTTTTACTCGAGTAAACAAATTTTCCTAATCTTTCTGTTCAAGCGCCATCTAC”: 1.55 RPM ratio (pull-down/input); for “GATGATTGTTCTCCCAGCTGATGAATTCGAGCATTCGAGTAAACAAATTTTCCTAATCTTTCTGTTCAAGCGCCATCTAC”: 4.97 RPM ratio (pull-down/input). The same measure for “GATGATTGTTCTCCCAGCTGATGAATTTTGTATTTCGAGTAAACAAATTTTCCTAATCTTTCTGTTCAAGCGCCATCTAC”: 5.33 RPM ratio (pull-down/input); for “GATGATTGTTCTCCCAGCTGATGAATTTGCGCATTCGAGTAAACAAATTTTCCTAATCTTTCTGTTCAAGCGCCATCTAC”: 7.07 RPM ratio (pull-down/input). The value for “GATGATTGTTCTCCCAGCTGATGAATTGTTCCTGTCGAGTAAACAAATTTTCCTAATCTTTCTGTTCAAGCGCCATCTAC” was 0.351 RPM ratio (pull-down/input). With “GATGATTGTTCTCCCAGCTGATGAATTTTGTTTTTCGAGTAAACAAATTTTCCTAATCTTTCTGTTCAAGCGCCATCTAC”, the binding signal was 7.43 RPM ratio (pull-down/input). The same measure for “GATGATTGTTCTCCCAGCTGATGAATTTTGTTGCTCGAGTAAACAAATTTTCCTAATCTTTCTGTTCAAGCGCCATCTAC”: 5.63 RPM ratio (pull-down/input).

For the sequence “GATGATTGTTCTCCCAGCTGATGAATTGAGTGCCTCGAGTAAACAAATTTTCCTAATCTTTCTGTTCAAGCGCCATCTAC”, the binding signal was 0.963 RPM ratio (pull-down/input). Take “GATGATTGTTCTCCCAGCTGATGAATTACTTACATCGAGTAAACAAATTTTCCTAATCTTTCTGTTCAAGCGCCATCTAC”: the binding signal was 0.574 RPM ratio (pull-down/input). The same measure for “GATGATTGTTCTCCCAGCTGATGAATTATGATAATCGAGTAAACAAATTTTCCTAATCTTTCTGTTCAAGCGCCATCTAC”: 0.653 RPM ratio (pull-down/input); for “GATGATTGTTCTCCCAGCTGATGAATTCTTTTTTTCGAGTAAACAAATTTTCCTAATCTTTCTGTTCAAGCGCCATCTAC”: 0.311 RPM ratio (pull-down/input). The value for “GATGATTGTTCTCCCAGCTGATGAATTTCGCAGCTCGAGTAAACAAATTTTCCTAATCTTTCTGTTCAAGCGCCATCTAC” was 2.01 RPM ratio (pull-down/input); that for “GATGATTGTTCTCCCAGCTGATGAATTTTGCGCGTCGAGTAAACAAATTTTCCTAATCTTTCTGTTCAAGCGCCATCTAC” was 3.39 RPM ratio (pull-down/input); that for “GATGATTGTTCTCCCAGCTGATGAATTGTCTATTTCGAGTAAACAAATTTTCCTAATCTTTCTGTTCAAGCGCCATCTAC” was 1.18 RPM ratio (pull-down/input). The value for “GATGATTGTTCTCCCAGCTGATGAATTATCAGGCTCGAGTAAACAAATTTTCCTAATCTTTCTGTTCAAGCGCCATCTAC” was 0.299 RPM ratio (pull-down/input); that for “GATGATTGTTCTCCCAGCTGATGAATTCTTTGTGTCGAGTAAACAAATTTTCCTAATCTTTCTGTTCAAGCGCCATCTAC” was 0.573 RPM ratio (pull-down/input); that for “GATGATTGTTCTCCCAGCTGATGAATTATTCCTATCGAGTAAACAAATTTTCCTAATCTTTCTGTTCAAGCGCCATCTAC” was 0.365 RPM ratio (pull-down/input). In the case of “GATGATTGTTCTCCCAGCTGATGAATTGTACTATTCGAGTAAACAAATTTTCCTAATCTTTCTGTTCAAGCGCCATCTAC”, the binding signal is 0.669 RPM ratio (pull-down/input). The same measure for “GATGATTGTTCTCCCAGCTGATGAATTGGTGAGGTCGAGTAAACAAATTTTCCTAATCTTTCTGTTCAAGCGCCATCTAC”: 0.385 RPM ratio (pull-down/input). The value for “GATGATTGTTCTCCCAGCTGATGAATTGTTTTCCTCGAGTAAACAAATTTTCCTAATCTTTCTGTTCAAGCGCCATCTAC” was 4.78 RPM ratio (pull-down/input). The same measure for “GATGATTGTTCTCCCAGCTGATGAATTCATGAAATCGAGTAAACAAATTTTCCTAATCTTTCTGTTCAAGCGCCATCTAC”: 0.289 RPM ratio (pull-down/input); for “GATGATTGTTCTCCCAGCTGATGAATTCGACGCATCGAGTAAACAAATTTTCCTAATCTTTCTGTTCAAGCGCCATCTAC”: 0.992 RPM ratio (pull-down/input). For the sequence “GATGATTGTTCTCCCAGCTGATGAATTTATTCTGTCGAGTAAACAAATTTTCCTAATCTTTCTGTTCAAGCGCCATCTAC”, the binding signal was 0.533 RPM ratio (pull-down/input). The same measure for “GATGATTGTTCTCCCAGCTGATGAATTCTTGTGTTCGAGTAAACAAATTTTCCTAATCTTTCTGTTCAAGCGCCATCTAC”: 0.821 RPM ratio (pull-down/input).

Take “GATGATTGTTCTCCCAGCTGATGAATTTCCCATGTCGAGTAAACAAATTTTCCTAATCTTTCTGTTCAAGCGCCATCTAC”: the binding signal was 0.287 RPM ratio (pull-down/input). The value for “GATGATTGTTCTCCCAGCTGATGAATTGTTTTGGTCGAGTAAACAAATTTTCCTAATCTTTCTGTTCAAGCGCCATCTAC” was 3.65 RPM ratio (pull-down/input). The same measure for “GATGATTGTTCTCCCAGCTGATGAATTTCGGAGGTCGAGTAAACAAATTTTCCTAATCTTTCTGTTCAAGCGCCATCTAC”: 0.25 RPM ratio (pull-down/input); for “GATGATTGTTCTCCCAGCTGATGAATTCCGCCTCTCGAGTAAACAAATTTTCCTAATCTTTCTGTTCAAGCGCCATCTAC”: 6.3 RPM ratio (pull-down/input); for “GATGATTGTTCTCCCAGCTGATGAATTTTTTGAGTCGAGTAAACAAATTTTCCTAATCTTTCTGTTCAAGCGCCATCTAC”: 0.237 RPM ratio (pull-down/input). As for “GATGATTGTTCTCCCAGCTGATGAATTGCATTCGTCGAGTAAACAAATTTTCCTAATCTTTCTGTTCAAGCGCCATCTAC”, the binding signal was 3.88 RPM ratio (pull-down/input). The same measure for “GATGATTGTTCTCCCAGCTGATGAATTATATATATCGAGTAAACAAATTTTCCTAATCTTTCTGTTCAAGCGCCATCTAC”: 1.27 RPM ratio (pull-down/input); for “GATGATTGTTCTCCCAGCTGATGAATTATGTGTATCGAGTAAACAAATTTTCCTAATCTTTCTGTTCAAGCGCCATCTAC”: 5.73 RPM ratio (pull-down/input). Take “GATGATTGTTCTCCCAGCTGATGAATTCGGCACTTCGAGTAAACAAATTTTCCTAATCTTTCTGTTCAAGCGCCATCTAC”: the binding signal is 0.811 RPM ratio (pull-down/input).

In the case of “GATGATTGTTCTCCCAGCTGATGAATTCTTTGTATCGAGTAAACAAATTTTCCTAATCTTTCTGTTCAAGCGCCATCTAC”, the binding signal is 0.57 RPM ratio (pull-down/input). The same measure for “GATGATTGTTCTCCCAGCTGATGAATTTAGACCGTCGAGTAAACAAATTTTCCTAATCTTTCTGTTCAAGCGCCATCTAC”: 0.5 RPM ratio (pull-down/input); for “GATGATTGTTCTCCCAGCTGATGAATTTGCCTTGTCGAGTAAACAAATTTTCCTAATCTTTCTGTTCAAGCGCCATCTAC”: 1.15 RPM ratio (pull-down/input); for “GATGATTGTTCTCCCAGCTGATGAATTTGCAAACTCGAGTAAACAAATTTTCCTAATCTTTCTGTTCAAGCGCCATCTAC”: 0.673 RPM ratio (pull-down/input). The value for “GATGATTGTTCTCCCAGCTGATGAATTGTGGTTTTCGAGTAAACAAATTTTCCTAATCTTTCTGTTCAAGCGCCATCTAC” was 2.03 RPM ratio (pull-down/input); that for “GATGATTGTTCTCCCAGCTGATGAATTTGCTTCTTCGAGTAAACAAATTTTCCTAATCTTTCTGTTCAAGCGCCATCTAC” was 2.97 RPM ratio (pull-down/input).
